Measured values reported in ChEMBL document CHEMBL4513140, “CO-ADD screening of Lancaster University (UK) compounds” (2021).
Entries with a potency or affinity are not part of this list.

Columns and labels:
Staphylococcus aureus = settings: Concentration 32 ug.mL-1; ASSAY_TEST Inhibition of Bacterial Growth; detection method Absorption (OD600); MEDIA CAMHB; plate type 384well; NBS; CORNING #3640; time 18 hr
Escherichia coli = settings: Concentration 32 ug.mL-1; ASSAY_TEST Inhibition of Bacterial Growth; detection method Absorption (OD600); MEDIA CAMHB; plate type 384well; NBS; CORNING #3640; time 18 hr

SMILES	Inhibition (Staphylococcus aureus) [%]	Inhibition (Escherichia coli) [%]
c1ccc2nc3c4cccnc4c4ncccc4c3nc2c1	8.68	-14.57
CC(=NN)c1cc(/C(C)=N/N)cc(/C(C)=N/N)c1	18.93	9.06
CC(=O)c1cc(C(C)=O)cc(C(C)=O)c1	25.72	-14.66
COC(=O)c1ccc(S)cc1	8.34	-21.23
